Giardia FBPA inh – blocks Giardia fructose-bisphosphate aldolase activity | actives 0.71% (n = 290,000) | AID 2451 | Potency, µM (series often up to 59.6 µM), for the others: at the highest dose activity, negative = inhibition, actives largely listed as inhibitors | A8B2U2 | purified Giardia FBPA; also: potency is read from the fitted curve at half-maximal effect; nearly all actives have a fitted effect of over 55% in size
Target sequence (A8B2U2 whole entry, looked up): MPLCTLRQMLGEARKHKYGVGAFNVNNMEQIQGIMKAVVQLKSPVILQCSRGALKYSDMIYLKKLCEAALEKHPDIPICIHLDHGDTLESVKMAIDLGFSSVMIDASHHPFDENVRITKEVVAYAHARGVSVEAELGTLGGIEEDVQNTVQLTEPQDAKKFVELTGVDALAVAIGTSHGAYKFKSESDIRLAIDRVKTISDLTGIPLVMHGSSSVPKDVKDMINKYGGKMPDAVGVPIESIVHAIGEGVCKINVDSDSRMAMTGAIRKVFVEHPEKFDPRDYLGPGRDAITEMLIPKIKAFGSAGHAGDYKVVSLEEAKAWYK
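Giardia FBPA (40 nM reagent) was preincubated 10 min at RT with compound (up to 57.5 uM final), then substrate plus GAPDH/TPI/NAD/arsenate coupling system with diaphorase/resazurin was added; resorufin fluorescence (525/598 nm) was read after 20 min.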
Pf growth 48h – inhibits P. falciparum growth in the first generation, 48 h | P. falciparum luciferase growth in erythrocytes, 48 h | Potency, µM (titrated, usually from 28.7 µM), inactives show at the highest dose activity change, negative = inhibition, actives largely listed as inhibitors | actives 5.9% (n = 310,000) | AID 504832; also: potency is read from the fitted curve at half-maximal effect
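Compounds are pin-transferred into medium, infected erythrocytes (2% hematocrit, 0.1% parasitemia final) are added, and plates sit one parasite generation at 37 C in 5% CO2. Detection reagent is then added and luminescence measured.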
Sm TGR block – S. mansoni TGR enzyme inhibition | AID 485364 | actives 3% (n = 360,000) | Q962Y6 | purified TGR, DTNB reduction, TNB absorbance 405 nm | Potency, µM (top dose mostly 114 µM), inactives show at the top dose activity change, negative = inhibition, usual class: inhibitors; also: potency is read from the fitted curve at half-maximal effect; nearly all actives have a fitted effect of over 60% in size
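TGR 20 nM + NADPH 100 uM (dispensed conc.), cpd preinc 15 min RT; start with NADPH (500 uM addition) then DTNB (15 mM addition). Kinetic TNB absorbance, 405 nm filter. Four-parameter Hill fit across titration.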
HCMV inh – human cytomegalovirus inhibition. HFF cells, HCMV-luciferase reporter, 72 h; active compounds read low. activity change, negative = inhibition, % at 57.5 µM. actives 4.5% (n = 410,000); in the data active = activity change below about -60%; inconclusive = no clear call, values can overlap the other calls; inactive = above about -39%
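Compounds were evaluated in HFFs infected with an HCMV luciferase reporter virus (MOI 1 PFU/cell). Luciferase in lysates collected 72 h post infection served as the replication measure.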
Pf growth 96h – P. falciparum growth inhibition at 96 hours; P. falciparum luciferase reporter growth, 96 h; Potency, µM (top dose mostly 28.7 µM), for the others: at the top dose activity change, negative = inhibition, usual class: inhibitors; actives 6.9% (n = 320,000); AID 504834; also: potency is read from the fitted curve at half-maximal effect
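P. falciparum expressing integrated firefly luciferase, in erythrocytes at 2% hematocrit, 0.05% parasitemia, incubated with compounds 96 h at 37 C, 5% CO2. Growth inhibition read as loss of luminescence; two-generation exposure targets delayed-death apicoplast inhibitors.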
Active calls of the source: *; ? = inconclusive; . = not tested or not shown; [ ] = dose if it differs, or a comment. An excerpt weighted towards active compounds, which were near 14% of everything screened. Unless noted, calls follow the shape of the dose curve; as a rule, active = well fitted curve in the direction sought with a large enough effect; inconclusive = small, poorly fitted or top-dose-only effect, or another doubt; inactive = no such curve, though single readings can be large; an effect the other way counts as inactive or inconclusive. % is scaled to controls: 0 for no effect and ±100 for the full control effect.

SMILES | Giardia FBPA inh | Pf growth 48h | Sm TGR block | HCMV inh | Pf growth 96h
Cc1cccc(N2CCN(C(=O)c3ccc4nc[nH]c4c3)CC2)c1C | 17% | 1% | -1% | ? | ?
CC(C)c1ccccc1NC(=O)COC(=O)c1cccnc1 | 18% | -10% | 8% | 7 | 13µM*
Cc1ccc(NC(=O)NC2CCCCCCC2)cc1C | . | 4% | 0% | -84* | ?
CCCCC/C=C\C/C=C\C/C=C\C/C=C\CCCCCC(=O)NCCc1ccc(O)c(O)c1 | -4% | . | . | . | .
O=C(NC1CCCCC1)C1CCCN(S(=O)(=O)c2ccc(F)cc2)C1 (stereo unspecified) | -7% | -16% | 23% | -81* | 24%
CCOC(=O)/C(=C/c1ccco1)NC(=O)c1ccc(Br)o1 | 3% | 13% | 18µM* | 4 | ?
N#Cc1nc(-c2ccc(F)cc2)oc1N1CCCC1 | 0% | 42% | -14% | ? | 0.29µM*
COc1ccc(N/C=C\C(=O)c2ccc3c(c2)OCO3)cc1OC | 1% | 62% | -1% | ? | 4.7µM*
COc1ccc(S(=O)Cc2ccc(C(=O)N3CCN(c4cccc(C)c4C)CC3)o2)cc1 (stereo unspecified) | . | 8% | -15% | ? | ?
CCC(C)NC(=O)c1ccc(NC(=O)C2=C(C)OCCS2)cc1 (stereo unspecified) | 16% | 11% | 32% | -61* | 17%
Cn1c(N)c(C(=O)COC(=O)c2ccccc2C(F)(F)F)c(=O)n(C)c1=O | . | . | . | 30 | .
C/C(Cn1cnc([N+](=O)[O-])n1)=N\NC(=O)c1ccccc1 | -16% | 40% | 3% | 4 | -1%
O=C(NCCN1CCOCC1)c1cnn2c(-c3ccccc3)cc(-c3ccccc3)nc12 | 2% | ? | 0% | 10 | 10µM*
CCOC(=O)c1c(C)c(C(=O)NCc2cccnc2)c(C)n1CC | 1% | -2% | -5% | -14 | 3.7µM*
CSCC[C@H](NC(=O)OC(C)(C)C)c1nnc(SCc2cccc(F)c2)o1 | 2% | ? | 3% | -29 | 31%
O=C(Nc1ccc(Oc2cccnc2)cc1)C1CCCCN1Cc1ccc(CO)o1 (stereo unspecified) | -12% | -15% | -33% | -9 | 17%
Cc1cc(Nc2ccc(F)cc2)n2nc(C)nc2n1 | -1% | . | 78% | 10 | ?
O=C1CSc2ccc(S(=O)(=O)CCC(=O)NC3CCCCC3)cc2N1 | . | 2% | 22µM* | 0 | ?
Cc1ccc(-c2cc(C(=O)Nc3cccnc3)c3ccccc3n2)s1 | -5% | 2.6µM* | 17% | 53 | ?
O=C(COc1cccc2ccccc12)NNC(=O)c1cnccn1 | 21% | ? | 0% | 17 | ?
COc1ccc(CCNC(=O)C2CCN(c3nc4ccccc4nc3C(F)(F)F)CC2)cc1OC | . | . | -1% | 5 | .
CCOC(=O)c1ccc(S(=O)(=O)N2CCN(C3CC(=O)N(c4ccccc4C(F)(F)F)C3=O)CC2)cc1 (stereo unspecified) | . | 13µM* | 0% | -25 | 12µM*
Cc1oc(-c2ccc(F)cc2)nc1CN1CCCC(C(=O)N2CCOCC2)C1 (stereo unspecified) | 9% | -25% | 3% | -37 | 35%
CSc1ccc(CN2CCN(C(=O)CC(C)C)CC2)cc1 | ? | -8% | 1% | -31 | -7%
COc1ccc(OC)c(C(=O)CSc2nnc(C3CC3)n2C2CC2)c1 | . | . | . | 83 | .
SMILES | Giardia FBPA inh | Pf growth 48h | Sm TGR block | HCMV inh | Pf growth 96h
Brc1cc2c(cc1C1Nc3ccccc3C3C=CCC31)OCO2 (stereo unspecified) | 1% | ? | -2% | 38 | 7%
CC(=O)c1ccc2c(c1)N(CCCN1CCC(CCO)CC1)c1ccccc1S2 | -1%[21.7 µM] | 8.1µM* | 1% | 18 | ?
COc1ccc(CCNC(=O)CSc2nnc(-c3ccc(F)cc3)c3ccccc23)cc1OC | 5% | 9.3µM* | -1% | -18 | 5.2µM*
Cc1c2cnn(CC(=O)N3CCN(c4ccccc4)CC3)c(=O)c2c(C)n1Cc1ccccc1Cl | . | . | 22% | 11 | .
O=C(COc1ccc(S(=O)(=O)N2CCCC2)cc1Cl)NC1CCCC1 | 6% | 9.3µM* | 4% | 47 | .
CN(Cc1cnn(C)c1)Cc1nc(-c2ccc(Cl)cc2)no1 | -2% | 48% | -16% | 23 | 9.3µM*

From PubChem BioAssay
